# Screening data: PubChem, National Center for Advancing Translational Sciences (NCATS)
# Hits are enriched below; roughly 2.4% of the tested compounds scored in any of these assays.
# D2 PAM-1 – D2 dopamine receptor (human) potentiation | P14416 | HEK293 T-REx D2, calcium flux, EC20 dopamine potentiation | potentiation, % at 10 µM | hit rate 0.34% among 340,000 | AID 485347;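 active = potentiation over 3 SD above the plate norm, cut at about 30% in these data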
# Target sequence (P14416 whole entry, looked up): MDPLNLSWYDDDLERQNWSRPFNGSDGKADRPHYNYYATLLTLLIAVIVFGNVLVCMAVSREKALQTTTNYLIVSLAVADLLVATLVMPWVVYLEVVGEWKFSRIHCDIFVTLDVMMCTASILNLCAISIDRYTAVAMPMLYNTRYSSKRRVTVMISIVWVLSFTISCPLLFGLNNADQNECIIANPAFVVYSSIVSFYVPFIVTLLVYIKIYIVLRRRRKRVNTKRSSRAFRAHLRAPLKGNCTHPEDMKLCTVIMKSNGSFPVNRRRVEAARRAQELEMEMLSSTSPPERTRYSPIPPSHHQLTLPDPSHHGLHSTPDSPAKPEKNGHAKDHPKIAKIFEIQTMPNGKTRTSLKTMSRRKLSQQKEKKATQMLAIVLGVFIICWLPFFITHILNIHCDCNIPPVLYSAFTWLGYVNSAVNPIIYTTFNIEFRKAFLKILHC
#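 Calcium flux readout, no-wash dye, 1 read/s. Inducible HEK293 Trex D2 line, overnight 30 C. Compound alone 180 s (agonist flags), then EC20 dopamine, another 180 s to score potentiation.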
# D2 ag-1 – agonists of human D2 dopamine receptor (beta-arrestin); P14416; DiscoveRx PathHunter D2 beta-arrestin, luminescence, 90 min; 100% = 57 uM dopamine signal; activation, % (test concentration not listed); hit rate 0.084% among 360,000; in the data active = activation above about 40%; inconclusive = between about 15% and that limit
#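 Agonist mode: compounds alone added to overnight-plated D2 PathHunter cells for 90 min at 37 C, with 57 uM final dopamine (EC100) defining full response. Beta-arrestin recruitment detected by chemiluminescent reagent, read after 1 h at ambient temperature.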
# D2 PAM-2 – potentiates the human D2 dopamine receptor allosterically. P14416. DiscoveRx D2 beta-arrestin cells, luminescence, 90 min; 100% = 57 uM dopamine signal. potentiation, % (test concentration not listed). hit rate 0.23% among 360,000. AID 624464; in the data active = potentiation above about 50%; inconclusive = mostly about 30% to 49%
#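 PathHunter beta-arrestin assay in DiscoveRx D2 cells. Compounds were added with an EC20 of dopamine (50 nM final) for 90 min at 37 deg C. Luminescence was read 1 h after detection reagent, with 57 uM dopamine as the EC100 control.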
# D2 antagonist – D2 dopamine receptor (human) antagonism; hit rate 2% among 340,000; HEK293 TREx D2 cells, calcium flux, dopamine EC80; inhibition, % at 10 µM; P14416; AID 485344; in the data active = inhibition above about 30%; inactive = below that, where a call was filed
#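 Tetracycline-induced HEK293 T-REx cells expressing D2 force-coupled to calcium signalling were dye-loaded, exposed to compound for 180 s, then challenged with an EC80 of dopamine; calcium flux was followed kinetically for a further 180 s.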
# D2 ag-2 – D2 dopamine receptor (human) agonism. P14416. HEK293 T-REx D2 cells, calcium flux agonist mode. activation, % at 2 µM. hit rate 0.53% among 340,000. AID 485358;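 active = activation over 3 SD above normal in the single-dose calcium agonist read, cut at about 30% in these data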
#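 Agonism scored from kinetic calcium signal (1 read/sec, 180 s) following compound pin transfer, after a 10 s baseline. Cells: HEK293 Trex line expressing inducible D2 receptor coupled to calcium, dye-loaded after overnight culture at 30 C.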
# Numbers stand for hits; n = inactive; u = inconclusive; x = not tested or not shown.
SMILES,D2 PAM-1,D2 ag-1,D2 PAM-2,D2 antagonist,D2 ag-2
CCC(C)N1C(=O)/C(=C/c2c(NCCCOC(C)C)nc3c(C)cccn3c2=O)SC1=S (centres undefined),n,n,n,n,34
CC1CCc2cc(F)ccc2N1S(=O)(=O)c1ccc(Cl)nc1 (centres undefined),n,n,n,35.4,n
COc1ccc(NC(=O)C2CCC(=O)N2S(=O)(=O)c2ccc(C)cc2)cc1Cl (centres undefined),n,n,n,34,n
O=C(Cn1ncc2ccsc2c1=O)N1CCN(c2ccc(Cl)cc2)CC1,n,x,x,x,n
Cc1cc(C)n(CCOc2nonc2N)n1,n,n,n,34,n
CCn1nc(C)c(NC(=O)CCSc2nc(-c3ccco3)cc(C(F)(F)F)n2)c1C,31.3,n,n,n,n
Cc1cc(=O)nc2c3ccccc3n(C(C)C(=O)Nc3c(F)c(F)c(F)c(F)c3F)n12 (centres undefined),n,n,n,45,n
COc1ccc(CCNC(=O)CSc2nc(-c3ccc(F)cc3)cc(C(F)(F)F)n2)cc1OC,n,x,x,x,x
Cc1ccc(C2c3[nH]c4ccccc4c3CCN2C(=O)CCc2ccccc2)cc1 (centres undefined),n,x,x,x,n
O=C(Nc1ccccc1C(=O)N1CCCC1)c1ncoc1-c1cccc(Cl)c1,n,n,n,n,n
Cc1ccc(NC(=O)CSc2nc(=O)n(CCCN3CCOCC3)c3c2CCCC3)cc1F,n,n,n,31.1,n
O=C(CCCn1c(=O)c2ccccc2n(Cc2cccc(F)c2)c1=O)NC1CCN(Cc2ccccc2)CC1,n,x,x,40,n
Cn1c(=O)cc(OCCCC(=O)NCCCN2CCN(Cc3ccccc3)CC2)c2ccccc21,n,n,n,n,n
O=C(c1ccco1)N1CCN(c2ccc(F)cc2)CC1,n,n,n,n,n
COc1ccc(C(C#N)(CCC#N)CCC#N)cc1OC,n,n,n,80,n
CN1/C(=C\C(=O)C[n+]2ccc(C(=O)c3ccccc3)cc2)C(C)(C)c2ccccc21,n,n,53.2,n,n
CN1/C(=C\C(=O)Nc2ccc(Cl)cc2)C(C)(C)c2ccccc21,n,n,n,n,n
O=C(CSc1cc(Cl)ccc1Cl)NC1CC1,n,n,n,n,n
O=C(O)c1ccccc1-c1ccccc1C(=O)Nc1ccccc1,n,n,n,n,n
O=C1/C(=C\c2cc(Cl)c(O)c(Cl)c2)SC(=S)N1Cc1ccccc1,n,n,n,69,n
Cn1c2c(c(=O)n(C)c1=O)C1(C(=O)Nc3ccccc31)C(C#N)=C(N)O2 (centres undefined),x,n,54,x,x
COc1ccc(Cn2ccc3nc(C)c(C(=O)N4CCN(c5ccccc5F)CC4)cc3c2=O)cc1,n,x,x,x,n
O=C(CSc1nccc(=O)[nH]1)Nc1ccc(S(=O)(=O)N2CCOCC2)cc1,n,n,n,31.5,n
O=C(Nc1ccccc1)N1CCCc2ccccc21,47,n,n,n,n
Cc1nc(-c2cccc(NC(=O)COc3ccc(Cl)cc3)c2)cs1,n,n,n,70.0,n
SMILES,D2 PAM-1,D2 ag-1,D2 PAM-2,D2 antagonist,D2 ag-2
CCN1CCN(c2nc(-c3ccccc3Cl)nc3ccccc23)CC1,n,n,n,38,n
COc1ccc(CNC(=O)Cn2ncc3c([nH]c4ccccc43)c2=O)cc1,n,x,x,x,n
O=C(Nc1cccnc1N1CCOCC1)c1cc2ccccc2oc1=O,n,n,n,n,n
COc1ccc(CN2CCCC(CO)(Cc3ccc(F)cc3F)C2)cc1 (centres undefined),n,n,n,43,n
Cc1nc(Nc2cccc(O)c2)c2oc3ccccc3c2n1,n,n,n,33,n
Cc1cc(=O)oc2cc(NC(=O)C(C)Oc3ccc(F)cc3)ccc12 (centres undefined),n,n,n,35.3,n
O=C(CSc1nc(O)c(Cc2ccccc2)c(=O)[nH]1)Nc1ccccc1,n,n,n,n,n
CSc1nn(Cc2cccc(Cl)c2)c(N(C(C)=O)C(C)=O)c1S(=O)(=O)c1ccccc1,n,x,x,x,n
c1ccc(CSc2nc3ncccc3[nH]2)cc1,n,x,x,x,x
COc1ccccc1C(=O)Nc1ccc(N2CCN(Cc3ccccc3)CC2)cc1,n,n,n,n,n
CN1/C(=C\C=C2/SC(=S)N(CC(=O)O)C2=O)C(C)(C)c2ccccc21,n,n,n,n,97
CC(C)C(NC(=O)c1ccc(C(C)(C)C)cc1)C(=O)Nc1cccc(S(N)(=O)=O)c1 (centres undefined),37,n,n,n,n
Cc1ccccc1-n1nc(CO)c(C(=O)NCC(c2ccccc2)c2ccccc2)n1,x,x,x,x,n
COc1ccc(N2CC(NC(=O)C(=O)c3c[nH]c4ccccc34)CC2=O)cc1 (centres undefined),n,x,x,x,n
CC1CN(CCOCCSc2ccc(Cl)cc2)CC(C)O1 (centres undefined),n,n,n,50,n
Cc1ccc(-n2c(N)cc(=O)nc2SCC(=O)N2CCN(c3ccccc3)CC2)cc1C,n,n,n,n,n
COc1ccc(CC(=O)N(Cc2nc(-c3ccc(C)cc3)no2)C(C)C)cc1,n,x,x,x,n
O=C(Cc1cccs1)Nc1cc(S(=O)(=O)N2CCCCC2)ccc1Cl,77,n,n,n,n
COCCNC(=O)CSCc1c(F)cccc1Cl,n,n,n,n,n
COc1ccc(Cc2noc(-c3ccccc3)n2)cc1OC,n,n,n,33,n
COc1cccc(CNS(=O)(=O)c2ccc3c(c2)N(C)CCO3)c1,n,n,n,38.8,n
COc1cc(/C=c2\s/c(=C(/C#N)C(=O)N3CCCC3)n(-c3ccccc3)c2=O)ccc1O,n,n,n,n,39
c1cc2c(cc1C1=Nn3c(nnc3C3CCCCC3)SC1)OCO2,n,n,n,33,n
CCSc1nnc(NC(=O)c2ccc(Br)s2)s1,n,n,n,n,n
CCOc1ccc2ccccc2c1/C=N\NC(=O)c1ccc([N+](=O)[O-])cc1,n,n,n,39,n
SMILES,D2 PAM-1,D2 ag-1,D2 PAM-2,D2 antagonist,D2 ag-2
Cc1cnc(C(=O)Nc2ccccc2-c2nnn(CC(=O)NC3CCCC3)n2)cn1,n,n,n,30.4,n
Cn1cccc1-c1cc(C(=O)N/N=C/c2ccc(Cl)cc2)[nH]n1,n,n,n,35,n
CCOc1cc(-c2nc3c(c(CC)nn3-c3ccccc3)c3cc(OC)c(OC)cc23)ccc1O,n,x,x,x,x
Cc1ncc([N+](=O)[O-])n1Cc1ccccc1F,n,n,n,31,n
CC(=O)Nc1cccc(Oc2ncnc3scc(-c4ccc(C)cc4)c23)c1,n,n,n,34,n
CN1/C(=C\C=C2/SC(=S)NC2=O)C(C)(C)c2ccccc21,n,n,n,n,41
CSc1nnc(C)c(=O)n1COC(=O)c1ccccc1,n,n,n,n,n
Cc1cccc(-n2c3nc(=O)[nH]c(=O)c-3cc3ccc(Cl)cc32)c1C,n,x,x,x,n
